# Experimental data taken from PubChem BioAssay (NCI).
# This is part of a sample that, as a whole, favours compounds with a hit. Of some 83,000 tested, about 20% had one in any assay.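 Negative percent growth values reflect cell death: -40 means 40% of the cells present at the start died, and -100 means all died.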 Values without a mark were called inactive. Active and inactive are the calls of the source. How the source made its calls: active means growth percent below 10; inactive means the rest.
# Tested on: HOP-62 NSCLC
# Test: NCI-60 one-dose screen, 48 h (100 = growth as untreated, 0 = no growth, -100 = all killed)
# Conditions: 10 µM unless noted
row,Compound,growth
1,O=c1oc2ccccc2c(Cl)c1Cl,83.3%
2,O=C1NC(=Nc2ccc(Cl)cc2)S/C1=C\c1cn(-c2ccccc2)nc1-c1ccccc1,99.6%
3,COc1ccccc1NC(=O)N/C(N)=N/c1nc2ccccc2s1,32.7%
4,Cc1ccc(NS(=O)(=O)c2ccc3c(c2)C2OCCC2C(c2ccc(C(=O)C(C)C)cc2)N3)cc1C (centres undefined),70.3%
5,N#Cc1c(N)nc2c(C#N)c(NC(=O)c3ccccc3)nn2c1-c1ccccc1,90.7%
6,COc1cccc(Nc2nccc(Nc3ccc4[nH]ncc4c3)n2)c1,-11.4% (active)
7,C[C@H]1[C@H]2[C@H]3CC[C@@H]4[C@@]5(C)C/C(=C/c6ccco6)C(=O)C(C)(C)[C@@H]5CC[C@@]4(C)[C@]3(C)CC[C@]23CO[C@]1(C)[C@@H](C(=O)/C=C\c1ccco1)C3,106%
8,O=C(NCCCNc1cc(-c2cn(-c3ccccc3)nc2-c2cccc(O)c2)ccn1)c1ccccc1,47%
9,COc1ccc(-c2csc(C3=C(O)CN(CCCN4CCCC4=O)C3=N)n2)cc1OC,90.2%
10,CCCCCc1nc2c(c3c1CCCC3)CCCC2,77.6%
11,Clc1cccc(Cl)c1/C=C/c1cc(/C=C/c2c(Cl)cccc2Cl)[nH]n1,49.7%
12,COC(=O)c1c2c(c(C)[n+]([O-])c1C)C(=O)C(NCc1ccc(F)c(Cl)c1)=CC2=O,28.3%
13,Cc1c(C)c2c(c(C)c1OCC(=O)O)CC[C@@](C)(CCC[C@@H](C)CCC[C@@H](C)CCCC(C)C)O2,2.69% [50 µM] (active)
14,c1c[nH]c(CNC2CCCCC2)c1,103%
15,NC(=O)c1ccc[n+](Cc2ccc(Cl)cc2Cl)c1,88.3%
16,Cc1ccc(Cl)c(NS(=O)(=O)c2ccc(-c3cnc(C4CC4)o3)cc2)c1,42.7%
17,Cc1ccc(-c2cc3c(cc2O)C2CCCCC2(N2CCOCC2)O3)cc1 (centres undefined),110%
18,CC1=C([Se]CC(OC(=O)CC[Se]c2ccccc2)C(=O)NCCCCCC(=O)OCc2ccccc2)C(=O)c2ccccc2C1=O (centres undefined),-15.1% (active)
19,COc1cc(-c2nn(-c3ccccc3)cc2-c2ccnc(NCCNS(=O)(=O)c3ccc(Cl)cc3)n2)ccc1Cl,48%

row,Compound,growth
1,CC1=C(SCCC(=O)OC(C[Se]C2=C(C)C(=O)c3ccccc3C2=O)C(=O)NCCCCCC(=O)OCc2ccccc2)C(=O)c2ccccc2C1=O (centres undefined),12.8%
2,OC(c1cccc(-n2ccc(C(F)(F)F)n2)c1)c1cnccc1NC1CCCCCC1 (centres undefined),73.7%
3,O=C(Nc1cccc(Oc2nnc(Cl)c3ccccc23)c1)Nc1ccc(Cl)c(C(F)(F)F)c1,-81.6% (active)
4,Cc1cc(NCCCCNc2ccnc3cc(Cl)ccc23)nc(Nc2ccc(C(=O)N3CCCC3)cc2)n1,92.5%
5,N=C1C(c2nc(-c3ccc(Br)cc3)cs2)=C(O)CN1Cc1cccnc1,43.6%
6,O=C(Nc1cccc(Cl)c1)c1cc(N=Nc2ccc([N+](=O)[O-])cc2Cl)ccc1O,72.9%
7,Cc1cccc(Cc2cnc(NC(=O)/C=C/c3ccco3)s2)c1,23.7%
8,CNC(=O)NCC1OC(n2cnc3c(NC(=O)Nc4ccccc4)ncnc32)C(O[Si](C)(C)C(C)(C)C)C1CC(=O)N(C)OC (centres undefined),60.3%
9,CCN1C(=O)N(CC)C2Nn3c(s/c(=C\c4ccc(Cl)cc4Cl)c3=O)=NC21 (centres undefined),72.3%
10,CCN(CC)CCCCCCNc1cc(OC)c(Cl)c2cccnc12,69.1%
11,c1csc(-c2c3ccc(=[N+]4CCCCC4)cc-3oc3cc(N4CCCCC4)ccc23)c1,-60.6% (active)
12,COc1ccc(NC(=O)c2nc(-c3cc(OC)c(OC)c(OC)c3)n(-c3cccc4ccccc34)n2)cc1OC,42.1%
13,O=C(Cc1ccc(F)c(F)c1)Nc1cc(C2(C(F)(F)F)CC2)nn1Cc1ccccc1,-0.0766% (active)
14,N=c1sc(Cc2ccc(Cl)cc2)cn1CC(=O)c1ccc(F)cc1,102%
15,COc1ccc(S(=O)(=O)NCCNc2nccc(-c3c(-c4cccc(F)c4)nc4sccn34)n2)cc1,73.4%
16,COc1ccc2c(c1)O/C(=C\c1cccc(OCC(=O)Nc3nc4ccccc4s3)c1)C2=O,115%
17,Cc1c(C(=O)OC(=NC2CCCCC2)NC2CCCCC2)sc2c1c(=O)nc1c(C#N)n[nH]n12,89.5%
18,COc1ccc(-c2nc(SC(C)C)nc(NNC(N)=S)c2C#N)cc1,63.7%

# Tested on: NCI-H460 lung
# Test: as above
# Conditions: 10 µM unless noted
row,Compound,growth
1,O=c1oc2ccccc2c(Cl)c1Cl,103%
2,O=C1NC(=Nc2ccc(Cl)cc2)S/C1=C\c1cn(-c2ccccc2)nc1-c1ccccc1,44.6%
3,COc1ccccc1NC(=O)N/C(N)=N/c1nc2ccccc2s1,10.1%
4,Cc1ccc(NS(=O)(=O)c2ccc3c(c2)C2OCCC2C(c2ccc(C(=O)C(C)C)cc2)N3)cc1C (centres undefined),31.7%
5,N#Cc1c(N)nc2c(C#N)c(NC(=O)c3ccccc3)nn2c1-c1ccccc1,96.8%
6,COc1cccc(Nc2nccc(Nc3ccc4[nH]ncc4c3)n2)c1,-68.1% (active)
7,C[C@H]1[C@H]2[C@H]3CC[C@@H]4[C@@]5(C)C/C(=C/c6ccco6)C(=O)C(C)(C)[C@@H]5CC[C@@]4(C)[C@]3(C)CC[C@]23CO[C@]1(C)[C@@H](C(=O)/C=C\c1ccco1)C3,107%
8,O=C(NCCCNc1cc(-c2cn(-c3ccccc3)nc2-c2cccc(O)c2)ccn1)c1ccccc1,30.4%
9,COc1ccc(-c2csc(C3=C(O)CN(CCCN4CCCC4=O)C3=N)n2)cc1OC,113%
10,CCCCCc1nc2c(c3c1CCCC3)CCCC2,83%
11,Clc1cccc(Cl)c1/C=C/c1cc(/C=C/c2c(Cl)cccc2Cl)[nH]n1,11.4%
12,COC(=O)c1c2c(c(C)[n+]([O-])c1C)C(=O)C(NCc1ccc(F)c(Cl)c1)=CC2=O,7.33% (active)
13,Cc1c(C)c2c(c(C)c1OCC(=O)O)CC[C@@](C)(CCC[C@@H](C)CCC[C@@H](C)CCCC(C)C)O2,3.28% [50 µM] (active)
14,c1c[nH]c(CNC2CCCCC2)c1,105%
15,NC(=O)c1ccc[n+](Cc2ccc(Cl)cc2Cl)c1,102%
16,Cc1ccc(Cl)c(NS(=O)(=O)c2ccc(-c3cnc(C4CC4)o3)cc2)c1,14.3%
17,Cc1ccc(-c2cc3c(cc2O)C2CCCCC2(N2CCOCC2)O3)cc1 (centres undefined),103%
18,CC1=C([Se]CC(OC(=O)CC[Se]c2ccccc2)C(=O)NCCCCCC(=O)OCc2ccccc2)C(=O)c2ccccc2C1=O (centres undefined),21.6%
19,COc1cc(-c2nn(-c3ccccc3)cc2-c2ccnc(NCCNS(=O)(=O)c3ccc(Cl)cc3)n2)ccc1Cl,19%

row,Compound,growth
1,CC1=C(SCCC(=O)OC(C[Se]C2=C(C)C(=O)c3ccccc3C2=O)C(=O)NCCCCCC(=O)OCc2ccccc2)C(=O)c2ccccc2C1=O (centres undefined),10.9%
2,OC(c1cccc(-n2ccc(C(F)(F)F)n2)c1)c1cnccc1NC1CCCCCC1 (centres undefined),-64.6% (active)
3,O=C(Nc1cccc(Oc2nnc(Cl)c3ccccc23)c1)Nc1ccc(Cl)c(C(F)(F)F)c1,-77.4% (active)
4,Cc1cc(NCCCCNc2ccnc3cc(Cl)ccc23)nc(Nc2ccc(C(=O)N3CCCC3)cc2)n1,18.1%
5,N=C1C(c2nc(-c3ccc(Br)cc3)cs2)=C(O)CN1Cc1cccnc1,66.7%
6,O=C(Nc1cccc(Cl)c1)c1cc(N=Nc2ccc([N+](=O)[O-])cc2Cl)ccc1O,39.6%
7,Cc1cccc(Cc2cnc(NC(=O)/C=C/c3ccco3)s2)c1,3.34% (active)
8,CNC(=O)NCC1OC(n2cnc3c(NC(=O)Nc4ccccc4)ncnc32)C(O[Si](C)(C)C(C)(C)C)C1CC(=O)N(C)OC (centres undefined),18.1%
9,CCN1C(=O)N(CC)C2Nn3c(s/c(=C\c4ccc(Cl)cc4Cl)c3=O)=NC21 (centres undefined),16.4%
10,CCN(CC)CCCCCCNc1cc(OC)c(Cl)c2cccnc12,83.9%
11,c1csc(-c2c3ccc(=[N+]4CCCCC4)cc-3oc3cc(N4CCCCC4)ccc23)c1,-57.3% (active)
12,COc1ccc(NC(=O)c2nc(-c3cc(OC)c(OC)c(OC)c3)n(-c3cccc4ccccc34)n2)cc1OC,49.6%
13,O=C(Cc1ccc(F)c(F)c1)Nc1cc(C2(C(F)(F)F)CC2)nn1Cc1ccccc1,0.876% (active)
14,N=c1sc(Cc2ccc(Cl)cc2)cn1CC(=O)c1ccc(F)cc1,33.7%
15,COc1ccc(S(=O)(=O)NCCNc2nccc(-c3c(-c4cccc(F)c4)nc4sccn34)n2)cc1,29%
16,COc1ccc2c(c1)O/C(=C\c1cccc(OCC(=O)Nc3nc4ccccc4s3)c1)C2=O,110%
17,Cc1c(C(=O)OC(=NC2CCCCC2)NC2CCCCC2)sc2c1c(=O)nc1c(C#N)n[nH]n12,112%
18,COc1ccc(-c2nc(SC(C)C)nc(NNC(N)=S)c2C#N)cc1,22.4%
